Measurements: PubChem BioAssay (NCI)
The panel holds about 79,000 compounds, 15% with a hit somewhere; the sample as a whole holds those more often. Activity calls are given as the source filed them. Rule as the data show it: active = growth inhibition above about 70%; inactive = the rest.

Legend:
[1] = NCI Yeast Anticancer Drug Screen. Data for the rad52 strain (AID 147);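 also: 0% = growth of vehicle-treated control cultures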; conditions: S. cerevisiae rad52 mutant growth inhibition, active compounds read high
How it was run: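 Yeast strain carrying a DNA damage repair alteration was exposed to test compounds. Growth inhibition was measured relative to vehicle-treated controls.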

[2] = NCI Yeast Anticancer Drug Screen. Data for the wt1 strain (AID 149);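 also: 0% = growth of vehicle-treated wt1 cultures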; conditions: S. cerevisiae wt1 strain (SPY 50644) growth inhibition, active compounds read high
How it was run: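 Compounds are added to wt1 yeast cultures. Growth is then measured. Inhibition is expressed relative to vehicle-treated controls.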

[3] = NCI Yeast Anticancer Drug Screen. Data for the rad50EPP+ strain (AID 151);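 also: 0% = growth of vehicle-treated control cultures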; conditions: S. cerevisiae rad50 mutant strain, active compounds read high
How it was run: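 Yeast strain carrying rad50 alteration (rad50EPP+) exposed to compounds; growth inhibition measured relative to vehicle-treated controls.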

[4] = NCI Yeast Anticancer Drug Screen. Data for the mgt1 strain (AID 153); conditions: S. cerevisiae mgt1 mutant growth inhibition, active compounds read high
How it was run: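 Yeast mgt1 strain (DNA repair/cell-cycle alteration panel) exposed to compounds; growth inhibition measured relative to vehicle-treated controls.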

[5] = NCI Yeast Anticancer Drug Screen. Data for the rad50 strain (AID 155);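 also: 0% = growth of vehicle-only cultures of the same strain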; conditions: S. cerevisiae rad50 strain growth inhibition, active compounds read high
How it was run: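 Inhibition values express reduced yeast growth in compound-treated cultures relative to vehicle-treated controls.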

[6] = NCI Yeast Anticancer Drug Screen. Data for the mec2-1 strain (AID 157); conditions: S. cerevisiae mec2-1 strain, active compounds read high
How it was run: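 mec2-1 yeast strain, carrying an alteration in DNA damage repair or cell cycle control, was exposed to compounds; growth inhibition was measured relative to vehicle-treated controls.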

[7] = NCI Yeast Anticancer Drug Screen. Data for the rad14 strain (AID 159);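 also: 0% = growth of vehicle-treated control cultures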; conditions: S. cerevisiae rad14 strain growth inhibition, active compounds read high
How it was run: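 A mutant yeast strain defective in DNA damage repair is treated with compound; inhibition of its growth is scored against untreated, vehicle-exposed cultures.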

[8] = NCI Yeast Anticancer Drug Screen. Data for the sgs1 mgt1 strain (AID 161);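 also: 0% = growth of cultures given vehicle only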; conditions: S. cerevisiae sgs1 mgt1 strain, active compounds read high
How it was run: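 Yeast cells carrying a defined DNA-repair defect were exposed to test compounds. Growth inhibition was measured relative to vehicle-treated controls.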

[9] = NCI Yeast Anticancer Drug Screen. Data for the CLN2oe strain (AID 163);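 also: 0% = growth of vehicle-only control cultures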; conditions: S. cerevisiae CLN2oe strain, active compounds read high
How it was run: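 Yeast cells carrying a defined cell-cycle control alteration were exposed to test compounds. Growth inhibition was scored against vehicle-treated control cultures.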

[10] = NCI Yeast Anticancer Drug Screen. Data for the cln2 rad14 strain (AID 165);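 also: 0% = growth equal to vehicle treated cultures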; conditions: S. cerevisiae cln2 rad14 strain, active compounds read high
How it was run: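 Yeast carrying cln2 and rad14 alterations (cell cycle control and DNA damage repair) were exposed to compounds. Growth inhibition was measured against vehicle-treated controls.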

[11] = NCI Yeast Anticancer Drug Screen. Data for the bub3 strain (AID 167); conditions: S. cerevisiae bub3 mutant strain, active compounds read high
How it was run: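 Steps: expose the mutant yeast strain to compound; grow alongside vehicle-treated cultures; measure growth; express inhibition against the vehicle cultures.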

[12] = NCI Yeast Anticancer Drug Screen. Data for the wt2 strain (AID 169);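 also: 0% = growth of vehicle-treated yeast cultures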; conditions: S. cerevisiae wt2 strain growth inhibition, active compounds read high
How it was run: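 Yeast cells were exposed to test compounds, and growth inhibition was measured relative to vehicle-treated controls.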

[13] = NCI Yeast Anticancer Drug Screen. Data for the mlh1 strain (AID 171);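 also: 0% = growth of vehicle-treated control cultures of the same strain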; conditions: S. cerevisiae mlh1 strain growth inhibition, active compounds read high
How it was run: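 Yeast carrying a defined genetic alteration in DNA damage repair or cell cycle control were exposed to test compounds. Growth inhibition was measured relative to vehicle-treated controls.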

[14] = NCI Yeast Anticancer Drug Screen. Data for the sgs1 strain (AID 173);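 also: 0% = growth of vehicle-only control cultures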; conditions: S. cerevisiae sgs1 mutant, active compounds read high
How it was run: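 Yeast mutant strains carrying defined defects in DNA damage repair or cell cycle control were exposed to test compounds. Growth inhibition was scored against vehicle-treated controls.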

[15] = NCI Yeast Anticancer Drug Screen. Data for the mlh1 rad18 strain (AID 175); conditions: S. cerevisiae mlh1 rad18 strain growth inhibition, active compounds read high
How it was run: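 Growth inhibition of the yeast strain was measured after compound exposure and expressed relative to vehicle-treated controls. The strain carries defined defects in DNA damage repair.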

[16] = at 5.0 µM (retest, dose inferred, filed as 0.5)
[17] = at 50.0 µM (retest, dose inferred, filed as 5.0)

Measured: growth inhibition

O=C1c2cccc3cccc(c23)C(=O)N1O
inactive: [1]; at 1.2 µM -3% | [1]; at 3.7 µM 3% | [1]; at 11.0 µM 1% | [1]; at 33.0 µM 24% | [2]; at 1.2 µM 3% | [2]; at 3.7 µM -1% | [2]; at 11.0 µM 7% | [2]; at 33.0 µM 24% | [3]; at 1.2 µM -3% | [3]; at 3.7 µM -2% | [3]; at 11.0 µM -1% | [3]; at 33.0 µM 28% | [4]; at 1.2 µM -8% | [4]; at 3.7 µM 4% | [4]; at 11.0 µM 23% | [5]; at 1.2 µM 9% | [5]; at 3.7 µM 13% | [5]; [16] 13% | [5]; at 11.0 µM 13% | [5]; at 33.0 µM 54% | [6]; at 1.2 µM 5% | [6]; at 3.7 µM -5% | [6]; [16] 33% | [6]; at 11.0 µM 4% | [6]; at 33.0 µM 36% | [7]; at 1.2 µM 16% | [7]; at 3.7 µM 13% | [7]; at 11.0 µM 46% | [9]; at 1.2 µM 6% | [9]; at 3.7 µM 8% | [9]; at 11.0 µM 29% | [10]; at 50.0 µM 47.1% | [11]; at 1.2 µM 4% | [11]; at 3.7 µM 18% | [12]; at 1.2 µM 3% | [12]; at 3.7 µM 17% | [13]; at 1.2 µM -11% | [13]; at 3.7 µM -10% | [13]; at 11.0 µM 0% | [13]; at 33.0 µM 57% | [14]; at 1.2 µM 14% | [14]; at 3.7 µM 8% | [14]; at 11.0 µM 19% | [14]; at 33.0 µM 67% | [15]; [16] 23%
active: [1]; at 100.0 µM 84% | [2]; at 100.0 µM 86% | [3]; at 100.0 µM 89% | [4]; at 33.0 µM 81% | [4]; at 100.0 µM 95% | [5]; [17] 99% | [5]; at 50.0 µM 84.4% | [5]; at 100.0 µM 89% | [6]; [17] 98% | [6]; at 50.0 µM 87.3% | [6]; at 100.0 µM 94% | [7]; at 33.0 µM 92% | [7]; at 100.0 µM 97% | [8]; [16] 90% | [8]; [17] 98% | [8]; at 50.0 µM 90.3% | [9]; at 33.0 µM 92% | [9]; at 100.0 µM 99% | [10]; [16] 71% | [10]; [17] 98% | [11]; [16] 93% | [11]; at 11.0 µM 83% | [11]; at 33.0 µM 97% | [11]; [17] 98% | [11]; at 50.0 µM 83.3% | [11]; at 100.0 µM 98% | [12]; at 11.0 µM 92% | [12]; at 33.0 µM 98% | [12]; at 100.0 µM 99% | [13]; at 100.0 µM 90% | [14]; at 100.0 µM 91% | [15]; [17] 99% | [15]; at 50.0 µM 86.4%

CC(=O)N1C=Cc2c(c(C)c3c([nH]c4ccccc43)c2C)C1
active: [1]; at 3.7 µM 88% | [1]; at 11.0 µM 95% | [1]; at 33.0 µM 96% | [1]; at 100.0 µM 97% | [2]; at 11.0 µM 82% | [2]; at 33.0 µM 90% | [2]; at 100.0 µM 92% | [3]; at 3.7 µM 74% | [3]; at 11.0 µM 94% | [3]; at 33.0 µM 97% | [3]; at 100.0 µM 96% | [4]; at 11.0 µM 91% | [4]; at 33.0 µM 96% | [4]; at 100.0 µM 95% | [5]; at 3.7 µM 91% | [5]; [16] 82% | [5]; at 11.0 µM 95% | [5]; at 33.0 µM 96% | [5]; [17] 91% | [5]; at 50.0 µM 87.2% | [5]; at 100.0 µM 95% | [6]; at 11.0 µM 81% | [6]; at 33.0 µM 91% | [6]; [17] 84% | [6]; at 50.0 µM 87.3% | [6]; at 100.0 µM 93% | [7]; at 11.0 µM 79% | [7]; at 33.0 µM 90% | [7]; at 100.0 µM 94% | [8]; [17] 91% | [8]; at 50.0 µM 88% | [9]; at 11.0 µM 91% | [9]; at 33.0 µM 95% | [9]; at 100.0 µM 95% | [10]; [17] 86% | [10]; at 50.0 µM 79.8% | [11]; at 11.0 µM 90% | [11]; at 33.0 µM 95% | [11]; [17] 86% | [11]; at 50.0 µM 85.3% | [11]; at 100.0 µM 96% | [12]; at 11.0 µM 81% | [12]; at 33.0 µM 90% | [12]; at 100.0 µM 92% | [13]; at 3.7 µM 71% | [13]; at 11.0 µM 90% | [13]; at 33.0 µM 96% | [13]; at 100.0 µM 95% | [14]; at 11.0 µM 86% | [14]; at 33.0 µM 95% | [14]; at 100.0 µM 95% | [15]; [17] 95% | [15]; at 50.0 µM 88.8%
inactive: [1]; at 1.2 µM 25% | [2]; at 1.2 µM -7% | [2]; at 3.7 µM 28% | [3]; at 1.2 µM 28% | [4]; at 1.2 µM 29% | [4]; at 3.7 µM 64% | [5]; at 1.2 µM 67% | [6]; at 1.2 µM -5% | [6]; at 3.7 µM 33% | [6]; [16] 12% | [7]; at 1.2 µM 7% | [7]; at 3.7 µM 32% | [8]; [16] 16% | [9]; at 1.2 µM 31% | [9]; at 3.7 µM 52% | [10]; [16] 24% | [11]; at 1.2 µM 16% | [11]; at 3.7 µM 52% | [11]; [16] 14% | [12]; at 1.2 µM 10% | [12]; at 3.7 µM 36% | [13]; at 1.2 µM 31% | [14]; at 1.2 µM -7% | [14]; at 3.7 µM 32% | [15]; [16] 44%

O=C1NC(c2cccc(OCc3ccccc3)c2)Nc2ccccc21 (stereo unspecified)
inactive: [1]; at 1.2 µM 16% | [1]; at 3.7 µM 20% | [1]; at 11.0 µM 19% | [1]; at 33.0 µM 14% | [1]; at 100.0 µM 6% | [2]; at 1.2 µM -10% | [2]; at 3.7 µM -20% | [2]; at 11.0 µM -22% | [2]; at 33.0 µM -26% | [2]; at 100.0 µM -5% | [3]; at 1.2 µM -3% | [3]; at 3.7 µM 10% | [3]; at 11.0 µM 0% | [3]; at 33.0 µM 6% | [3]; at 100.0 µM 16% | [4]; at 1.2 µM -7% | [4]; at 3.7 µM -19% | [4]; at 11.0 µM -35% | [4]; at 33.0 µM -22% | [4]; at 100.0 µM -51% | [5]; at 1.2 µM 12% | [5]; at 3.7 µM 12% | [5]; [16] 49% | [5]; at 11.0 µM 8% | [5]; at 33.0 µM 6% | [5]; at 100.0 µM -9% | [6]; at 1.2 µM 13% | [6]; at 3.7 µM 11%
active: [5]; [17] 81% | [5]; at 50.0 µM 84.3%
